The values that follow come from PubChem BioAssay AID1347419 (Sanford-Burnham Center for Chemical Genomics, 2020).

The whole screen tested about 99,000 compounds, of which about 820 (0.83%) were called active.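 Rule for the calls: active = Z-score of -3 or lower, scaled per plate to the spread of control and sample wells; inactive = z-score above -3.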 Only a selection was taken, and actives are over-represented in it overall.

In the assay the target is Protein-tyrosine kinase 2-beta (Homo sapiens) (UniProt Q14289). Description: antagonists of Pyk2 self-association, primary screen, Q293 cells, FERM NanoBiT luminescence, HTS (AID 1347419).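 Note: the deposit names both 25 µM and 10 µM; negative z-score means lost luminescence so less FERM oligomerization.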 The following applies: stronger effect = lower value. Also noted: dose or concentration left out as unconfirmed.
Sequence of Protein-tyrosine kinase 2-beta (Homo sapiens) (Q14289 whole entry, looked up): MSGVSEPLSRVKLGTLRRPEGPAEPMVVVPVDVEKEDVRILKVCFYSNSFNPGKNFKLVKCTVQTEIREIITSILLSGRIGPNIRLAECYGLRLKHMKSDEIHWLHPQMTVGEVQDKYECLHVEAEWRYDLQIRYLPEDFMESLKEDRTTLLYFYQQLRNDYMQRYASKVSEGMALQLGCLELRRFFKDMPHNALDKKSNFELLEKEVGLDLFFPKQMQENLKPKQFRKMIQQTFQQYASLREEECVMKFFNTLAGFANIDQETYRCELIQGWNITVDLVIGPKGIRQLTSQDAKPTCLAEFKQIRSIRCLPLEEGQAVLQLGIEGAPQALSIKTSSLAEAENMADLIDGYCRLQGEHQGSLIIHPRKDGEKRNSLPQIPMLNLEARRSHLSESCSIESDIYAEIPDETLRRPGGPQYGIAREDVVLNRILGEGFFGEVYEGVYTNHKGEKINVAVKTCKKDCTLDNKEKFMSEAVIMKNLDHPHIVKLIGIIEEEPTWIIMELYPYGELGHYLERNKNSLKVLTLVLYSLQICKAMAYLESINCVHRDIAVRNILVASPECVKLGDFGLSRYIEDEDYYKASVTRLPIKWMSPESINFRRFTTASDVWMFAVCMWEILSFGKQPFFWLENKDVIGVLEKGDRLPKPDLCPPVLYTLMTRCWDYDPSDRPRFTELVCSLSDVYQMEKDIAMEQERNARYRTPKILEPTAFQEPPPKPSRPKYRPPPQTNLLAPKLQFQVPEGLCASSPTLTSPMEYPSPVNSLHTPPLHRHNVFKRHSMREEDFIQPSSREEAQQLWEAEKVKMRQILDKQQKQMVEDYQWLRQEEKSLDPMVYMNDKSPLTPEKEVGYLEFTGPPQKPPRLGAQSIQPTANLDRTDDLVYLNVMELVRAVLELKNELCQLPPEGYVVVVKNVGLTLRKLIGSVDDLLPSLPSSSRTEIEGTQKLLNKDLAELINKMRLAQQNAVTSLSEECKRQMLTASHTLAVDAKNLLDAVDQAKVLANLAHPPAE
For the compound `CC(C)NC(=O)C(=O)NCCCOC(C)C`, the z-score is 0.05 (inactive).
Take `COc1ccc(C(=O)NNS(=O)(=O)c2ccc(C)cc2)cc1`: the z-score is -0.21 (inactive).
In the case of `CCOC(=O)c1c(-c2ccc(C)cc2C)csc1NC(=O)CSc1nnnn1C` it was -3.44 (active).
Regarding `Cc1ccc(S(=O)(=O)NNC(=O)Nc2cccc3ccccc23)cc1`, the z-score is -1.37 (inactive).
In the case of `N#CC(C(N)=O)=C1CCC2(CC1)OCCCCO2`, the z-score is 0.83 (inactive).
To `Cc1ccc2c(CC(=O)NCc3cccs3)coc2c1` belongs -0.4 (inactive); to `CCOc1ccc(NC(=O)CCC(=O)N/N=C/c2ccc([N+](=O)[O-])s2)cc1`, 0.19 (inactive); to `CC(=O)Cc1nsc(NC(=O)c2ccc(COc3ccc(C)cc3)o2)n1`, -0.45 (inactive).
With `Cc1ccc(-c2nnc(-c3ccc(NC(=O)c4cccs4)cc3)o2)cc1`, the z-score was -0.15 (inactive).
In the case of `COc1ccc(C(c2nnnn2Cc2cccs2)N2CCN(c3ccccc3)CC2)cc1OC` (stereo not drawn) it was -3.47 (active); in that of `COc1ccc2[nH]c3ccc(OC)cc3c2c1`, -0.72 (inactive); in that of `COC(=O)c1ccccc1NC(=O)CSc1nnnn1C`, 0.19 (inactive).
In the case of `COc1ccc(C(c2nnnn2C2CCCCC2)N2CCN(c3ccccc3F)CC2)cc1` (stereo not drawn) it was -2.56 (inactive).
`CCOC(=O)CC(=O)CSc1nc(-c2ccccc2)cc(-c2ccc(Cl)cc2)c1C#N`: the z-score was -0.86 (inactive).
To `Cc1ccnc(NC(=O)c2ccoc2C)c1` belongs 0.21 (inactive); to `Cc1ccc(C(=O)Nc2ccc3c(c2)OCO3)cc1S(=O)(=O)N1CCCCC1`, -0.16 (inactive).
`CCCCNC(=O)CCn1c(=O)c2ccccc2n(Cc2cc(C)ccc2C)c1=O`: the z-score was 1.04 (inactive).
On to `O=C1c2ccccc2C2=Nc3ccccc3SC(c3ccccc3F)C12` (stereo not drawn), for which the z-score was -4.39 (active).
With `CCOC(=O)C1=C(C)NC(C)=C(C(=O)OCC)C1c1ccccn1`, the z-score is 1.06 (inactive).
As for `CN1/C(=c2/s/c(=C3/C(=O)N(c4ccccc4)NC3=Nc3ccccc3)n(C)c2=O)C(C)(C)c2ccccc21`, the z-score was -3.22 (active).
To `CCOC(=O)CNC(=O)CSc1nnnn1-c1cc(C)ccc1C` belongs -0.31 (inactive); to `CC(C)CC(=O)NC(=S)Nc1cc(C(=O)O)ccc1Cl`, 0.14 (inactive).
In the case of `O=C(Cc1c[nH]c2ccccc12)N/N=C/c1cccc(F)c1` it was -0.81 (inactive).
To `COCCNC(=O)Cn1cc(C(=O)c2cccs2)c2ccccc21` belongs -0.12 (inactive).
Take `COc1ccc(-c2cc(C3CCN(c4ncccc4[N+](=O)[O-])CC3)[nH]n2)cc1`: the z-score is -3.98 (active).
To `CC1CCN(C(=S)NC2CC3CCC2C3)CC1` (stereo not drawn) belongs -0.08 (inactive); to `CC(=C/c1ccccc1)/C=N/NC(=O)c1cc(C)oc1C`, -0.05 (inactive); to `Cc1ccc(CNC(=O)COc2ccc3c(c2)CCC3)cc1`, 1.09 (inactive).
In the case of `CCOc1cccc(-c2nn3c(-c4ccccn4)nnc3s2)c1` it was -1.53 (inactive); in that of `Cc1ccc(-c2csc(NC(=O)c3cccs3)n2)cc1`, -3.32 (active).
To `C=CCOC(=O)C1=C(C)NC(C)=C(C(=O)OCC=C)C1c1cccs1` belongs -3.93 (active); to `CCC(C)(C)n1nnnc1C(c1cccs1)N1CCN(Cc2ccccc2)CC1` (stereo not drawn), 0.51 (inactive).
Regarding `CCOC(=O)N/N=C/c1cn(Cc2ccccc2Cl)c2ccccc12`, the z-score is -1.11 (inactive).
To `CCCCN(C)c1ccc([N+](=O)[O-])cc1` belongs -0.3 (inactive); to `CC(CNc1ccc([N+](=O)[O-])c2cccnc12)Nc1c([N+](=O)[O-])cc(C(F)(F)F)cc1[N+](=O)[O-]` (stereo not drawn), -1.13 (inactive); to `COc1ccc(-c2ccc(Nc3ccc(S(=O)(=O)N4CCCC4)cc3)nn2)cc1OC`, -3.54 (active).
To `COC(=O)c1cc(C(=O)CSc2nc(C)cc(C)n2)ccc1O` belongs -0.22 (inactive); to `Cc1ccc(OC(=O)c2cc3ccccc3o2)cc1`, 0.88 (inactive).
`CN1CCN(c2ccc(NC(=O)COc3ccc(Cl)cc3Cl)cc2)CC1`: the z-score is -0.4 (inactive).
Take `C=CCn1c(SCC(=O)Nc2nc3ccccc3s2)nnc1-c1ccccc1O`: the z-score is -3.16 (active).
In the case of `CSc1nc(N)c(C#N)c(-c2ccccc2Cl)c1C#N` it was -2.52 (inactive); in that of `Cc1cccc(N2CCN(C(c3ccc(N(C)C)cc3)c3nnnn3C(C)(C)C)CC2)c1C` (stereo not drawn), 0.72 (inactive); in that of `Cc1ccc(S(=O)(=O)N(CC(=O)N/N=C/c2ccc(F)cc2)c2cccc3cccnc23)cc1`, -0.75 (inactive).
To `Fc1ccc2[nH]c3c(N4CCSCC4)ncnc3c2c1` belongs -3.08 (active); to `FC(F)(F)c1cc(-c2ccco2)nc(NCc2ccc(Cl)cc2)n1`, 0.02 (inactive); to `Cc1nn(-c2ccccc2)c(C)c1/C=C/C(=O)OC(C)C(N)=O` (stereo not drawn), 0.82 (inactive).
Take `CCOC(=O)c1ccc(N/C(=N/S(=O)(=O)c2ccccc2)c2ccccc2)cc1`: the z-score is -1.09 (inactive).
In the case of `Cc1cccc(-n2c(C)cc(/C=N\NC(=O)c3cccs3)c2C)c1`, the z-score is -0.91 (inactive).
Turning to `CNC(=O)c1ccsc1NC(=O)c1ccc(S(=O)(=O)N2CCOCC2)cc1`, the z-score is -1 (inactive).
For the compound `O=C(Nc1ccc2c(c1)OCCO2)c1ccncc1`, the z-score is 0.87 (inactive).
With `O=C(Nc1ccccc1)c1cc2ccccc2[nH]1`, the z-score is 0.86 (inactive).
Turning to `COC(=O)c1ccc(NC(=O)c2ccccc2NS(=O)(=O)c2ccccc2)cc1`, the z-score was -3.71 (active).
To `COC(=O)c1cn(CC(=O)NCc2cccs2)c2ccccc12` belongs -0.4 (inactive); to `CCOC(=O)c1c(NC(=O)C2CCN(S(=O)(=O)c3ccc(Cl)cc3)CC2)sc2c1CCCC2`, 0.49 (inactive); to `CCCn1c(C)cc(C(=O)COC(=O)c2c(C)nn(-c3ccccc3)c2C)c1C`, 1.05 (inactive).
In the case of `Cc1ccc(NC(=O)Cn2cccc2C2=NC(c3ccccc3)CO2)c(C)c1` (stereo not drawn) it was -0.85 (inactive); in that of `Cc1cccc(C(=O)c2cccc(C)c2)c1`, 0.43 (inactive); in that of `O=C(NC(=S)Nc1ccc(NC(=O)c2cccs2)cc1)c1ccc([N+](=O)[O-])cc1`, 0.61 (inactive).
